Bioassay records from PubChem.
PriA SSB inh: inhibitors of Klebsiella pneumoniae PriA binding to SSB C-terminal tail; AlphaScreen SSBct-PriA binding, biotinylated peptide; inhibition, % at 33 µM; hit rate 0.6% among 430,000; in the data active means inhibition mostly above about 37%, no sharp cut-off; inactive means mostly below about 20%;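 further: plate controls were negative control peptide for no effect and reference peptide for full effect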
MazEF act: MazEF (E. coli) toxin RNase activation; P0AE70; FAM/BHQ RNA-DNA oligo cleavage fluorescence, 5 h; activation, % at 20 µM; hit rate 0.32% among 350,000; AID 504720; in the data active means activation above about 50%
Target sequence (P0AE70 whole entry, looked up): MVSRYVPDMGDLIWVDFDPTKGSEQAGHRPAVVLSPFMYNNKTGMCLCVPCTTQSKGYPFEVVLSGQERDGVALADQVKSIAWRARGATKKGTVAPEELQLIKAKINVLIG
Yp Topo-I inh: Y. pestis Topo-I inhibition via cleavage products. Y. pestis Topo-I cleavage product accumulation, plate reader. activity, % at 10 µM. hit rate 0.064% among 360,000; in the data active means activity above about 50%, passing the limit was not always enough
SARS 3CLpro inh: SARS-CoV 3CLpro protease inhibition; inhibition, % at 6 µM; hit rate 0.14% among 290,000; P0C6X7; recombinant SARS-CoV 3CLpro, quenched FRET peptide cleavage; in the data active means inhibition above about 12%
Starred values were filed as active, the others as inactive; / = no result shown; + = active, no number. Hits are enriched below; roughly 0.9% of the tested compounds scored in any of these assays.

SMILES	PriA SSB inh	MazEF act	Yp Topo-I inh	SARS 3CLpro inh
CCCOc1nn(CCC)cc1C(=O)Nc1ccc(C)c(F)c1	-6	/	/	/
CCCN1CCCc2cc(CCNS(=O)(=O)c3ccc(F)c(Cl)c3)ccc21	47*	/	/	/
Cc1ccc(-c2nc(-c3ccccc3)no2)c(Cl)c1	104*	-29	14	-2
O=C(CCc1ccc(Cl)c(Cl)c1)N1CC(S(=O)(=O)C2CCCCC2)C1	-11	/	/	/
CCCOc1ccccc1NC(=Nc1nc(C)cc(C)n1)NC(=O)Nc1ccc(Cl)cc1	0	/	/	/
N#CCC(=O)NN=Cc1ccccc1OC/C=C/c1ccccc1	71*	/	/	/
Oc1ccc(CNc2ccc(F)cc2)c2cccnc12	78*	4	-10	-3
Cn1c2ccc(F)cc2c2nc3ccccc3nc21	-38	111*	-7	3
Cc1ccc2c(C)c(C(=O)N(Cc3ccc(N(C)C)cc3)C3CCS(=O)(=O)C3)oc2c1 (configuration not stated)	39*	8	15	-3
Cc1ccc(C(=O)Nc2nc(-c3ccccn3)cs2)cc1	78*	/	/	/
COc1cnc(-c2ccccn2)nc1Oc1cc(Cl)cc(Cl)c1	63*	/	/	/
COc1cc(C(=O)N2CCCC(c3nnc(CC(C)(C)C)o3)C2)cc(OC)c1OC (configuration not stated)	-7	/	/	/
COc1cc(OC)cc(C(=O)N2CCN(c3nccn3-c3cccc(Cl)c3)CC2)c1	40*	/	/	/
O=C(c1ccc(=O)[nH]c1)N1CCSC(c2ccccc2F)CC1 (configuration not stated)	-11	/	/	/
O=C(CSc1nc2c(cnn2-c2cccc(Cl)c2)c(=O)[nH]1)N1CCCC1	-2	/	/	/
CCc1c(C)nc(SCC(=O)Nc2ccc(Br)cc2)[nH]c1=O	101*	-12	-4	3
CCn1c(/C=C/c2ccc(O)c(O)c2)nc2ccccc2c1=O	-19	121*	-9	3
CN(c1ncnc2nc[nH]c12)C1CCCCC1	7	/	/	/
Cc1ccc(CSc2nc3c(c(N(C)C)n2)CCCC3)cc1	-61	3	59*	-5
NNc1nc(-c2ccccn2)cs1	130*	/	/	/
CCCn1nnnc1NCc1ccc(N(CC)CC)cc1	4	555*	-3	1
CCOC(=O)CSc1nc(-c2ccccn2)ncc1OC	83*	8	-14	-6
Oc1cc(Nc2ccncc2)cc2cccnc12	104*	3	-4	/
CCN1/C(=C\C=C\c2sc3ccccc3[n+]2CC)Sc2ccccc21	56*	/	/	/
O=C(Nc1nc2c(Cl)c(Cl)ccc2s1)c1nc2ccccc2s1	-3	/	/	/
SMILES	PriA SSB inh	MazEF act	Yp Topo-I inh	SARS 3CLpro inh
CCOC(=O)C1=C(O)/C(=C/c2ccc(-c3ccccc3C(=O)O)o2)SC1=Nc1ccc(C)cc1	1	-40	31	/
CCOc1ccccc1NC(=O)c1ccc(C(=O)Nc2ccccc2OCC)nc1	4	20	3	3
CCCN1CCCc2cc(CCNC(=O)C(=O)Nc3ccccc3OCC)ccc21	58	/	/	/
COc1ccc(OCCNc2cc(N3CCCCC3)ccc2[N+](=O)[O-])cc1	16	-2	26	0
O=C(NN1C(=O)c2ccccc2NC1c1ccc([N+](=O)[O-])o1)c1ccc(Br)cc1 (configuration not stated)	0	64*	-3	3
CNc1nc(Cl)ncc1N	5	/	/	/
O=c1c(=Cc2ccccn2)sc2nc3ccccc3n12	-7	/	/	/
COC(CNC(=O)COc1cccc2c1OC(C)(C)C2)c1ccc(Cl)s1 (configuration not stated)	-10	/	/	/
Cc1cc(C)n(-c2cc(NC(=O)CCn3ccc(=O)[nH]c3=O)ncn2)n1	-10	/	/	/
c1ccc(Oc2nc(-c3ccccn3)nnc2-c2ccccc2)cc1	103*	/	/	/
O=[N+]([O-])c1cc(Cl)ccc1NCCc1ccccn1	55*	10	2	1
CCOc1cccc(C=NN2C(=O)CSC2=S)c1O	71*	/	/	/
COc1cccc(N2CC(C(=O)N3CCC4(CC3)CC(=O)c3ccccc3O4)CC2=O)c1 (configuration not stated)	-9	2	217*	/
O=C(Cc1csc(Nc2ccccc2)n1)NCc1ccc2c(c1)OCO2	11	/	/	/
CCn1nc(C(=O)Nc2ccc(-c3nc4ccccc4[nH]3)cc2)cc1C	2	/	/	/
CCCc1cc2c(=O)c(-c3nc4ccccc4s3)c(COCC(=O)O)oc2cc1O	9	60*	-2	1
O=C(c1cccs1)N1N=C(c2ccccc2)CC1c1ccc2nccnc2c1 (configuration not stated)	37*	/	/	/
Brc1ccc(OCc2nc(-c3ccccn3)n[nH]2)cc1	86*	6	4	4
Cc1csc(NC(=O)CSc2ccc(-c3ccccn3)nn2)n1	63*	6	9	1
O=C(NNC(=O)c1ccc(=O)n(Cc2ccc(Cl)cc2)c1)c1ccc2ccccc2c1	4	/	/	/
FC(F)(F)c1cccc(NC(=S)NCc2ccccn2)c1	-9	2	-4	-5
CC(C)(C)CNC(=O)c1ccc(C(=O)Nc2nc(-c3ccccn3)cs2)cc1	41	/	/	/
Oc1ccc(C=Nc2cccc3ncccc23)c(O)c1	96*	16	-17	-5
COC(=O)C(=NNc1ccc(Cl)cc1)Sc1nnc(-c2ccc(OC)cc2)n1C	116*	/	/	/
CC(=O)Nc1ccc(-c2sc(Nc3cccc4ccccc34)n[n+]2-c2ccccc2)cc1	63*	4	-14	7
SMILES	PriA SSB inh	MazEF act	Yp Topo-I inh	SARS 3CLpro inh
Cc1ccc2c(COC(=O)c3ccccc3Br)cc(=O)oc2c1	-8	31	-8	-3
CN(C)CCCN(C(=O)C(c1ccccc1)c1ccccc1)c1nc2ccc(F)cc2s1	27	/	/	/
O=C(Nc1ccccc1Cl)OCC#CCOC(=O)Nc1ccccc1Cl	/	9	55*	/
CCN(CC)CCN(C(=O)c1ccc(C(=O)c2ccccc2)cc1)c1nc2ccc(OC)cc2s1	32	3	19	-2
O=C(O)c1ccccc1-c1ccc(/C=C/c2cc(C(F)(F)F)[nH]c(=O)n2)o1	-10	745*	1	-28
Cn1c2ccc(Cl)cc2c2nc3ccccc3nc21	-1	-5	6	-4
CN(C)C(Cc1ccc(Cl)cc1)C(=O)c1ccccc1 (configuration not stated)	-3	0	-5	1
